# Source: the supplement of paper PMC6555819
# Columns and labels:
# Test in all cases: PBM binding z-score (relative to random genomic background probes); higher = stronger binding; sequences stand for … in GC…GCGATTGACAGCGTAGAATGAAGG
# [1] = tested on: FXR:RXRa (NR concentration 270 nM, RXRa partner concentration 90 nM)
# Summary of the method: (§1)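 Regression normalization was applied to scanned fluorescence from custom Agilent 4×180K protein-binding microarrays. Before scanning, arrays were incubated 1 h with ligand-free nuclear receptor dimers, and binding was detected with antibodies against each partner (one per run). Binding z-scores use the random background probes as reference.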
# [2] = tested on: LXRa:RXRa (NR concentration 270 nM, RXRa partner concentration 90 nM)
# Summary of the method: as §1
# [3] = tested on: LXRa homodimer (NR concentration 270 nM)
# Summary of the method: as §1
# [4] = tested on: LXRb:RXRa (NR concentration 270 nM, RXRa partner concentration 90 nM)
# Summary of the method: as §1
# [5] = tested on: LXRb homodimer (NR concentration 270 nM)
# Summary of the method: as §1
# [6] = tested on: PPARa:RXRa (NR concentration 270 nM, RXRa partner concentration 90 nM)
# Summary of the method: as §1
# [7] = tested on: PPARg:RXRa (NR concentration 180 nM, RXRa partner concentration 90 nM)
# Summary of the method: as §1
# [8] = tested on: PPARg:RXRa 270nM:90nM, anti-RXR (NR concentration 270 nM, RXRa partner concentration 90 nM)
# Summary of the method: as §1
# [9] = tested on: PPARg:RXRa 30nM:10nM, anti-RXR (NR concentration 30 nM, RXRa partner concentration 10 nM)
# Summary of the method: as §1
# [10] = tested on: PPARg:RXRa 90nM:30nM, anti-RXR (NR concentration 90 nM, RXRa partner concentration 30 nM)
# Summary of the method: as §1
# [11] = tested on: PPARg:RXRa DBDmut IVT, anti-RXR (DBD mutation: RXRa K156A/R161A, NR concentration 270 nM, RXRa partner concentration 90 nM)
# Summary of the method: as §1
# [12] = tested on: PPARg:RXRa IVT, anti-PPARg (NR concentration 270 nM, RXRa partner concentration 90 nM)
# Summary of the method: as §1
# [13] = tested on: PPARg DBDmut:RXRa IVT, anti-PPARg (DBD mutation: PPARg1 K132A/R137A, NR concentration 270 nM, RXRa partner concentration 90 nM)
# Summary of the method: as §1
# [14] = tested on: PPARg DBDmut IVT, anti-PPARg (DBD mutation: PPARg1 K132A/R137A, NR concentration 270 nM)
# Summary of the method: as §1
# [15] = tested on: PPARg homodimer (NR concentration 180 nM)
# Summary of the method: as §1
# [16] = tested on: PXR:RXRa (NR concentration 270 nM, RXRa partner concentration 90 nM)
# Summary of the method: as §1
# [17] = tested on: PXR homodimer (NR concentration 270 nM)
# Summary of the method: as §1
# [18] = tested on: RARa:RXR (NR concentration 270 nM, RXRa partner concentration 90 nM)
# Summary of the method: as §1
# [19] = tested on: RARa homodimer (NR concentration 270 nM)
# Summary of the method: as §1
# [20] = tested on: RARb:RXRa (NR concentration 270 nM, RXRa partner concentration 90 nM)
# Summary of the method: as §1
Sequence,PBM binding z-score [1],PBM binding z-score [2],PBM binding z-score [3],PBM binding z-score [4],PBM binding z-score [5],PBM binding z-score [6],PBM binding z-score [7],PBM binding z-score [8],PBM binding z-score [9],PBM binding z-score [10],PBM binding z-score [11],PBM binding z-score [12],PBM binding z-score [13],PBM binding z-score [14],PBM binding z-score [15],PBM binding z-score [16],PBM binding z-score [17],PBM binding z-score [18],PBM binding z-score [19],PBM binding z-score [20]
CCTACTGGGCCATCAGGTCATTGAAATCAACGTT,1.33,1.07,1.03,1.45,-0.244,2.74,2.67,3.66,1.23,2.99,4.17,4.91,-0.467,-0.409,0.78,1.25,0.298,1.68,0.289,2.04
GCGACTGGGGCAAAGCAAGTTACCATAAGGTTGG,-0.106,-0.224,-0.376,-0.3,-0.665,0.868,0.964,1.1,-0.269,0.301,4.67,3.4,-0.185,-1.06,0.355,-0.0344,-0.458,0.375,-0.721,0.659
ACAGACAGGTGATGAAAGTAACTCAGGCTATCAT,-0.313,-0.244,-0.212,-0.34,-0.446,-0.12,0.596,-0.0784,-0.0592,-0.305,-0.123,0.107,0.648,-0.00926,-0.948,-0.313,0.153,-0.63,-0.762,0.0648
CGAACTAGGTCATCCAGGACAGTCAATACATTGA,4.68,3.11,0.817,2.43,0.306,5.03,7.74,6.5,3.94,6.22,8.57,8.35,3.88,2.33,1.98,2.25,1.6,2.83,0.712,3.95
CCAGACAGGTGAGAAGGTAATTCAGCCTCGATTA,-0.0604,-0.00281,0.0932,0.0559,-0.31,0.475,0.379,0.635,-0.0755,0.116,1.14,0.682,-0.0729,-0.734,0.321,-0.0378,0.107,0.349,0.94,0.555
CGTCCAAGGTCAAGGTCATTGAAAGAGACTCGAA,7.9,6.06,2.42,5.26,1.4,6.18,6.59,6.7,3.18,5.62,3.44,5.03,0.777,-0.505,4.46,5.75,2.42,5.73,2.35,5.56
ACTAGCAGGCCAAGGGTCCCTCAAGATTAGTCCG,-0.253,-0.502,-0.631,-0.64,-1.13,1.09,2.3,4.09,1.73,3.84,0.0687,0.882,-0.919,-0.963,-0.0936,-0.598,-0.427,-0.327,-1.05,0.381
ATCTAAAGGTCGTGAGGTGAGTATACAGAAAGGC,5.84,5.04,1.01,3.73,1.12,5.2,4.73,4.73,2.02,3.72,1.12,2.89,1.3,1.74,2.21,3.4,0.645,4.46,1.13,4.15
CAAACTAGGTCAAGAGGTCAAAGTCCGCTTCCCG,7.09,6.37,6.55,5.7,1.96,6.67,9.95,8.33,6.28,8.63,8.49,8.35,2.14,1.19,6.92,6.2,2.86,7.83,3.01,5.53
CCTTCCGGGTCACTGACAGGTTATAGCATTTGGA,4.43,3.92,0.31,3.22,0.12,5.01,4.96,5.08,1.75,3.7,3.69,5.08,0.702,-0.286,2.37,3.71,0.125,4.23,0.725,3.78
TCTTGTAGATCAAGCAGCTTAAGAAAGCCTGAGT,-0.352,-0.169,-0.373,-0.0264,-0.791,0.29,-0.61,1.03,2.17,1.5,1.1,0.213,-0.268,-0.032,0.0501,-0.0224,-0.129,-0.209,-0.515,-0.253
CGTGCAAGGTCAAAGGTCAGTGAAGAGATGACGG,8.16,6.9,3.14,6.7,1.86,7.4,10.9,9.02,7.56,9.38,4.05,5.94,1.68,0.658,4.64,7.09,1.48,8.94,1.9,5.91
TAGCCTAGGTCATGGGCCAGTATGCCACGCGAAC,4.69,3.46,0.00314,2.02,-0.474,4.18,4.02,3.65,0.999,2.81,1.9,3.62,-0.369,0.218,1.49,1.42,-0.923,2.53,-0.739,3.93
GCTGCTAGGTCAACTGATGGTCAGCGAAAGCTCG,4.13,3.2,0.141,2.07,-0.112,3.84,2.73,3.35,0.723,2.31,4.56,4.1,0.329,-0.0247,1.64,1.7,-0.425,2.98,0.244,4.37
TCTTGTAGATCAAAGGCTAAGAAAGCCGAAGCCT,0.284,0.0908,-0.472,-0.0772,-0.625,1.68,3.24,4.87,4.4,5.12,1.65,1.23,0.137,0.157,-0.136,-0.183,-0.625,0.0326,-0.389,0.153
CCAGACAGGTGAAAGGGAACTCAGTCTGGTACGC,-0.208,-0.0389,-0.366,-0.0234,-0.681,1.63,2.51,3.24,1.06,2.69,1.08,1.02,0.273,-0.448,0.717,-0.0959,-0.23,0.13,0.262,0.537
GCAGAGAGGTGAAACGCAGGTAACTCAGGGTGGC,0.782,1.12,-0.671,0.662,-1.3,2.86,1.21,1.02,-0.323,-0.000796,2.17,1.97,-0.463,-1.39,-0.0516,0.34,-0.544,1.48,-0.435,1.88
GGAACGTGGGCAAAGTTGATAGCATCTGTCGACG,-0.58,-0.566,-0.508,-0.667,-0.939,0.742,1.45,3.26,0.952,2.7,-0.0354,0.169,-0.243,-0.6,0.0888,-0.428,-0.473,-0.469,-0.252,0.113
ATCCCTAGGTAAAGATAGTTCAGTGAATGCAAAT,0.139,4.49,0.337,0.881,0.0793,0.459,0.486,-0.104,-0.14,-0.302,-0.0456,0.0928,0.379,0.507,0.544,1.12,0.666,0.665,1.04,0.863
TCATATAGGTAAATGCTAGGTGAAATTCCGATCT,0.456,0.522,-0.0474,0.729,0.187,1.17,0.929,2.31,3.86,3.3,3.98,2.41,0.621,1.13,1.04,0.404,0.241,0.848,1.28,0.363
CCTACTGCGCCACGAAAGGTCATTGATTCAGTGA,3.86,5.05,5.64,4.54,2,4.35,1.08,3.21,0.979,1.98,0.564,1.65,1.03,0.0242,4.6,5.41,2.88,5.88,2.27,3.86
CTTACTGGGCCATTCAGAGGTCATTGATCATATG,3.23,4.72,6.7,4.11,0.985,4.48,4.03,4.43,2.21,3.71,6.81,6.21,0.768,1.22,2.09,4.88,2.99,4.16,0.436,3.23
GCTAGTTGGTCAGTAAAGGGTCACACACCGGTCG,2.1,2.52,1.36,2.63,0.0328,3.36,1.72,2.79,0.505,1.89,0.794,2.2,-0.362,-0.645,2.52,3.32,0.202,4.15,0.553,3.43
CTCGAAAGGTCGGTTGAGGTAAGTATACGGATAA,1.93,1.41,-0.197,1.28,-0.165,2.34,0.4,0.787,0.0171,0.608,-0.106,0.306,-0.141,0.138,0.476,2.45,0.12,1.54,-0.0404,2.64
GTACCAAGGTGAATAGGTCCTTGATGAGTAGGCG,0.104,0.0189,-0.541,-0.255,-0.745,1.27,0.918,0.908,0.0599,0.237,1.68,1.9,-0.22,-0.0495,0.461,-0.118,-0.138,0.337,0.144,1.23
AGAATGAGGTTAATAAGATCAGGGAATTGCGGTC,1.38,1.15,0.213,1.24,0.00596,2.74,1.75,2.22,0.516,1.58,3.37,2.89,0.759,0.384,1.23,1.06,0.151,1.48,0.329,1.58
